# Test results reported in PubChem BioAssay AID463173 (ICCB-Longwood Screening Facility, Harvard Medical School, 2010).
# Screen size: about 52,000 compounds; about 4,300 (8.3%) were called active. The sample holds actives, similar compounds and a random draw of the others, so the mix is not that of the screen. A number with no mark means an inactive call. Cut-off read from the data, not from the text of the source: active = survival mostly below about 52% (no sharp cut-off); inactive = mostly above about 56%.
# System: DeltatarO mutant
# Assay: growth inhibition of S. aureus wild type versus tarO mutant, primary screen, teichoic acid synthesis inhibitors, RN4220, OD600 (AID 463173)
# Settings: OD600, 18 h, active compounds read low, screened at 18.75 µg/mL (by protocol)
row,Compound,survival
1,O=C(Nc1ccc(F)cc1)Nc1ccc2snnc2c1,19% (active)
2,Cc1ccc(-c2c(CN3CCN(c4cc(Cl)ccc4C)CC3)csc2C)cc1,51%
3,CCc1cccc(NS(=O)(=O)c2ccc3c(c2)n(C)c(=O)c(=O)n3C)c1,73%
4,CC(=O)Nc1ccc(C)cc1-c1nc2ccccc2n(CC(=O)c2ccc(Cl)cc2)c1=O,82%
5,COc1cccc(NC(=O)C2CCCN(c3nnc(-n4c(C)ccc4C)s3)C2)c1 (stereo not given),79%
6,CCc1ccc(Oc2c(C(F)(F)F)oc3c(CN4CCCC(C)C4)c(O)ccc3c2=O)cc1 (stereo not given),77%
7,CCc1ccc(NC(=O)c2ccc(CN3CC(=O)N4CCCCC4C3=O)cc2)cc1 (stereo not given),66%
8,CCc1ccc(C(=O)c2cn(CC(=O)Nc3cc(OC)cc(OC)c3)c3ccc(CC)cc3c2=O)cc1,84%
9,CCc1ccccc1NC(=O)CN(Cc1ccccc1)S(=O)(=O)c1ccc2nc(C)sc2c1,102%
10,COc1cc(NC(=O)CC2C(=O)N(c3cccc(C)c3)C(=O)N2Cc2cccs2)cc(OC)c1 (stereo not given),66%
11,COc1ccc(C(=O)N2c3ccccc3C(C)(c3ccc(Cl)cc3)CC2(C)C)cc1 (stereo not given),11% (active)
12,O=C(Nc1c(C(=O)N2CCN(c3ccccc3F)CC2)oc2ccccc12)c1ccc(Br)o1,80%
13,CC(C)OC(=O)c1c(NC(=O)C2c3ccccc3Oc3ccccc32)sc2c1CCCC2,93%
14,COc1ccc(NC(=O)CSc2nc(-c3ccco3)cc(C(F)(F)F)n2)cc1,86%
15,CCOC(=O)c1scc(-c2ccccc2)c1S(=O)(=O)Nc1cc(OC)cc(OC)c1,89%
16,COc1ccc(NC(=O)c2nnn(Cc3ccc(Br)cc3F)c2N)c(OC)c1,68%
17,CCOc1ccc(NC(=O)CCCc2nnc3n(C)c(=O)c4sccc4n23)cc1,78%
18,CN(C)CCCN(C(=O)c1ccc2c(c1)OCCO2)c1nc2ccccc2s1,94%
19,COc1ccc2c(Sc3ccccc3)c(C(=O)N3CCC(C)CC3)[nH]c2c1,69%
20,CCCOc1cccc(C2c3c(oc4ccc(F)cc4c3=O)C(=O)N2c2nc(C)c(C(C)=O)s2)c1 (stereo not given),65%
21,COC(=O)c1ccc(NC(=O)CC2C(=O)N(c3ccccc3)C(=O)N2Cc2ccc(F)cc2)cc1 (stereo not given),55%
22,CCc1ccccc1NC(=O)c1ccc2c(c1)N(Cc1cccc(Cl)c1)C(=O)c1ccccc1S2(=O)=O,81%
23,CCc1c(C)nc2nncn2c1Nc1ccc(Cl)cc1,91%

row,Compound,survival
1,CCn1ccc2c(OCC(=O)Nc3ccccc3C(F)(F)F)cccc2c1=O,85%
2,CCOc1ccc(CNC(=O)c2ccc(NC(=O)N3CCCCc4ccccc43)cc2)cc1OC,73%
3,COc1cc(NC(=O)N2CCC(CN3CCCC3)CC2)cc(OC)c1OC,79%
4,COc1ccc(NC(=O)CN(C)S(=O)(=O)c2cccc3nsnc23)cc1,106%
5,CCN(CC)CCNC(=O)c1ccc(CSc2nc3ccncc3n2Cc2cccc(F)c2)cc1,92%
6,CCOc1ccc(CCNC(=O)C2Cc3ccccc3N2C(=O)CC)cc1OCC (stereo not given),93%
7,CC(C)(SC1CC(=O)N(c2ccccc2)C1=O)C(N)C(=O)O (stereo not given),98%
8,COc1cccc(-c2cn3c(n2)sc2cc(C(=O)NCCc4ccccc4)ccc23)c1,38% (active)
9,Cc1ccccc1N1CCN(S(=O)(=O)c2nnc(NC(=O)c3ccc(Cl)cc3)s2)CC1,43% (active)
10,O=C(O)CCC(=O)Nc1ccc2c(c1)oc1ccccc12,86%
11,COc1ccc(C)cc1NC(=O)c1ccc2c(=O)n3c(nc2c1)CCCCC3,65%
12,COc1ccc(S(=O)(=O)Nc2ccc3c(c2)CCCN3S(=O)(=O)c2ccc(C)cc2)cc1F,74%
13,COc1ccc(Cl)cc1C(=O)Nc1ccc2oc(-c3ccc(C(C)(C)C)cc3)nc2c1,82%
14,Cc1ccc(NC(=O)CCn2c(=O)c3cccn3c3ccccc32)cc1Cl,45% (active)
15,CC(C)(C)C(=O)N1CCCC(c2nc3c(nnn3Cc3ccc(C(C)(C)C)cc3)c(=O)[nH]2)C1 (stereo not given),1% (active)
16,CC1=C(C)C(=O)N(c2ccccn2)C1=O,93%
17,COC(=O)c1cc(NC(=O)CCc2c(C)nc3cc(-c4ccccc4)nn3c2C)cc(C(=O)OC)c1,118%
18,CCN1c2ccccc2-c2nc(SCC(=O)NCc3ccc(C)cc3)ncc2S1(=O)=O,105%
19,Cc1ccccc1CN1C(=O)c2ccccc2Sc2ccc(C(=O)NCc3ccccc3)cc21,37% (active)
20,CCOc1ccc(N(CC)S(=O)(=O)c2cc(Br)cc3c2N(C(C)=O)C(C)C3)cc1 (stereo not given),60%
21,COc1ccc(CCNC(=O)c2ccc3c(c2)N(Cc2ccccc2C)C(=O)c2ccccc2S3)cc1OC,118%
22,CCN(CC)c1ccc(NC(=O)c2ccccc2F)cc1,63% (active)
